In PubChem BioAssay:
Calls of active or inactive are those of the source.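 Rule for the calls: active = fluorescence slope higher than the sample average by over 3 SD (cut at about -0.22 in these data, passing the limit was not always enough); inactive = the rest.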

Each compound was assayed against Voltage-gated potassium channel subunit beta-2 (Rattus norvegicus) (UniProt P62483) (assay: inhibitors of rat Kvbeta2 reductase activity – biochemical, NADPH fluorescence, primary screen (AID 622;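 note: slope of raw intensity against log time taken from 70 to 1610 s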)). Details: recombinant KvBeta, 4-cyanobenzaldehyde reduction, at 10 µM, stronger effect = higher value.
Voltage-gated potassium channel subunit beta-2 (Rattus norvegicus), sequence (P62483 whole entry, looked up): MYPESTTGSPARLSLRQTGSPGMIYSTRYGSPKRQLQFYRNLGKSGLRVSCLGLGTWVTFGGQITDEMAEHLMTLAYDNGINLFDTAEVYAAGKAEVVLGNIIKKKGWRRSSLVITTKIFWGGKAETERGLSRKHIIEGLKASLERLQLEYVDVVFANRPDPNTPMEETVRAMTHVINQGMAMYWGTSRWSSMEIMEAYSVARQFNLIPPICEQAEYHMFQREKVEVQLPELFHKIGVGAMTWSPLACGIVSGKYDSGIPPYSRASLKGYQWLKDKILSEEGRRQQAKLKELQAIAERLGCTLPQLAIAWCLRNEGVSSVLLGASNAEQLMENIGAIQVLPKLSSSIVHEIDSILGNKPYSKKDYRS

Fluorescence slope, inactive:
CCOCCCNC(=O)CS(=O)(=O)Cc1nc(-c2cccc(OC)c2)oc1C -0.596, Cc1ccc(Br)cc1S(=O)(=O)N1CCN(c2ccccc2)CC1 -0.463, Cn1c(=O)c(=O)n(C)c2cc(S(=O)(=O)N3CCN(c4cccc(C(F)(F)F)c4)CC3)ccc21 -0.354, Cc1cccc(N2CCN(C(=O)C3CCCN(S(=O)(=O)c4c(C)noc4C)C3)CC2)c1C (stereo not given) -0.571, COc1ccc(-n2c(SCC(=O)N3CCCCC3C)nnc2-c2cccnc2)cc1 (stereo not given) -0.337, NCc1cccc(-n2cccn2)c1 -0.622, COC(=O)CSC1=C(C#N)C(c2ccccc2)CC(=O)N1 (stereo not given) -0.372, Oc1ccc(N2CCN(C(c3ccncc3)c3nnnn3C3CCCC3)CC2)cc1 (stereo not given) -0.502, CCc1nc2scc(-c3ccccc3)c2c(=O)n1N -0.437, CN(Cc1cccs1)C(=O)CCc1ccc(S(=O)(=O)N2CCOCC2)cc1 -0.466, CC1=C(C(N)=O)C(c2ccccn2)n2nc(SCc3ccccc3)nc2N1 (stereo not given) -0.316, CCOc1ccc(NC(=O)c2ccccc2O)cc1 -0.622, O=S(=O)(c1ccc2ccccc2c1)N1CCCCC1 -0.413, N#CC1=C(N)OC(c2ccccc2)=C(C#N)C1c1ccc2c(c1)OCO2 (stereo not given) -0.482, Cc1cc(C)c2c(=O)n(CC(=O)NCCCN3CCOCC3)sc2n1 -0.548, COC(=O)CNC(=O)COC(=O)c1cc(Cl)cc(Cl)c1N -0.41, CCOc1ccc(NCc2nnc(SCC(=O)Nc3cc(C)on3)n2-c2ccccc2OC)cc1 -0.452, CCN(CC)CCNC(=O)c1ccc(CS(=O)(=O)c2ccc(Br)cc2)o1 -0.611, CCCn1c(=NC(C)=O)c(C#N)cc2c(=O)n3cccc(C)c3nc21 -0.0531, CCn1c(=O)c(C(=O)Nc2cccnc2)c(O)c2ccccc21 -0.465, Cc1cccc(C2CC(c3ccccc3)Nc3nc(N)nn32)c1 (stereo not given) -0.517, CCOC(=O)CN1CC23C=CC(O2)C(C(=O)Nc2ccc(C(C)=O)cc2)C3C1=O (stereo not given) -0.574, COc1ccccc1CNC(=O)C1CCCN(S(=O)(=O)c2cccc3cccnc23)C1 (stereo not given) -0.592, COc1ccc(C2=NO[C@@H]3C(=O)N(c4ccc5c(c4)OCCO5)C(=O)[C@H]23)cc1OC -0.541, CCOC(=O)c1ccccc1NC(=O)CSc1nnc(COc2ccccc2C)n1C -0.346, COC(=O)c1sc(N2C(=O)C(O)=C(C(=O)c3ccc(C)o3)C2c2ccc(F)cc2)nc1C (stereo not given) -0.419, CCN(CCNC(=O)CS(=O)(=O)Cc1nc(-c2cccc(OC)c2)oc1C)c1ccccc1 -0.53, CN(CCNS(=O)(=O)c1ccc2c(c1)oc(=O)n2C)Cc1ccccc1 -0.604, CC1CCN(c2nc3c(c(=O)[nH]c(=O)n3C)n2CCSc2ncccn2)CC1 -0.43, COc1cc2c(C)nc(C)c(C#N)c2cc1OC -0.481, COc1ccc(N(CC(=O)Nc2ccc(F)c(Cl)c2)S(=O)(=O)c2c(C)noc2C)cc1 -0.425, Cc1nc2ncnn2c(N2CCC(C(=O)NC3CCCC3)CC2)c1Cc1ccccc1 -0.463, CCC(C)(C)NC(=O)C(c1ccco1)N(C(=O)Cn1nnc2ccccc21)c1ccc2c(c1)OCO2 (stereo not given) -0.522, Fc1cccc(NCc2cn3ccccc3n2)c1 -0.209, COc1ccccc1N1CCN(Cc2nc(N)nc(Nc3ccc(C)c(Cl)c3)n2)CC1 -0.501, COCCCNC(=O)CSc1ccc(Cl)cc1 -0.377, CS(=O)(=O)NCCSCc1c(F)cccc1Cl -0.527, O=C(NCC1CCCO1)C1CCC(CNS(=O)(=O)c2ccccc2)CC1 (stereo not given) -0.499, Cc1ccc(C2C(C(=O)c3sc(C)nc3C)=C(O)C(=O)N2CCN(C)C)o1 (stereo not given) -0.351, O=C(Nc1nc2c(s1)CCCC2)C1COc2ccccc2O1 (stereo not given) -0.517
